# D1 antagonist: Antagonist of Human D 1 Dopamine Receptor: qHTS | D(1A) dopamine receptor (Homo sapiens), P21728 | hit rate 3.2% among 360,000 | HEK293 TREx D1 cells, calcium flux, dopamine EC80; hits give low values | AID 504652, 2011 | activity change, negative = inhibition, % at 10 µM; in the data active = activity change below about -30%; also: % is scaled to controls: 0 for no effect and ±100 for the full control effect
# Target sequence (P21728 whole entry, looked up): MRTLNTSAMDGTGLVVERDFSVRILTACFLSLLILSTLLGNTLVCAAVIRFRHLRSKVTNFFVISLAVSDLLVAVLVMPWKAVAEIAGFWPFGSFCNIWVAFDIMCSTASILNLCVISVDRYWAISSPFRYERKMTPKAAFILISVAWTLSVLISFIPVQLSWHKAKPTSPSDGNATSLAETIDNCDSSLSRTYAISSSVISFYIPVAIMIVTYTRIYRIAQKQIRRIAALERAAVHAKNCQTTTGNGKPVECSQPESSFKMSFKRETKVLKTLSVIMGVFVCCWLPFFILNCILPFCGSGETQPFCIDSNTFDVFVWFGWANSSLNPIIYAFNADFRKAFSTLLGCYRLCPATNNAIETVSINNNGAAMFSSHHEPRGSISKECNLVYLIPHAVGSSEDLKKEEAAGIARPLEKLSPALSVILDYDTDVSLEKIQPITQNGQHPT
#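 Compound effects on dopamine-evoked calcium signalling were measured in tetracycline-induced HEK293 Trex D1 cells. Dopamine at EC80 followed a 180 s compound pre-read, and fluorescence was tracked kinetically for 180 s more.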
# TRHR ag: qHTS for Small Molecule Agonists and Allosteric Enhancers of Human TRH Receptor: Primary Screen for Agonists; AID 493084, 2011; Thyrotropin-releasing hormone receptor (Homo sapiens), P34981; TRHR cells, calcium flux fluo-8, FDSS agonist mode; activation, % at 2 µM; hit rate 0.18% among 360,000; also: 0% is about no effect
#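 In this calcium-flux screen, cells bearing human TRHR are dye-loaded with fluo-8, baselined for 10 cycles, then exposed to library compounds; positive kinetic calcium responses during the agonist phase mark hits, with TRH as control.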
# TRHR PAM: qHTS for Small Molecule Agonists and Allosteric Enhancers of Human TRH Receptor: Primary Screen for Enhancers; Thyrotropin-releasing hormone receptor (Homo sapiens), P34981; TRHR cells, fluo-8 calcium fluorescence, EC20 TRH enhancement; enhancement, % at 2 µM; hit rate 0.66% among 360,000; in the data active = enhancement above about 30%; also: 0% is about no effect
#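 Enhancer read-out: after compound pinning and an initial kinetic agonist-mode read, an EC20 of TRH (10 nM final) was injected and fluo-8 calcium signal (Ex 480/Em 530) followed at 1 s/cycle for 100 cycles in TRHR-expressing cells.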
# D1 ag: Allosteric Agonists of the Human D1 Dopamine Receptor: qHTS. activation, % at 2 µM. D(1A) dopamine receptor (Homo sapiens), P21728. hit rate 1% among 360,000. HEK293 T-REx D1 cells, calcium flux, agonist mode; also: 0% is about no effect
#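 Inducible HEK293 T-REx D1 cells, force-coupled to calcium signalling, were plated at 4000 cells/well with tetracycline and held overnight at 30 C. After no-wash calcium dye loading, compound-evoked calcium rise over 180 s flagged agonists.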
# D1 PAM: Potentiators of Human D1 Dopamine Receptor: qHTS | AID 504651, 2011 | hit rate 0.036% among 360,000 | D(1A) dopamine receptor (Homo sapiens), P21728 | HEK293 TREx D1 cells, calcium flux, dopamine EC20 potentiation | potentiation, % at 10 µM; in the data active = potentiation above about 30%; also: 0% is about no effect
# * marks the source's active call; other numbers are inactive results; nt = not tested or not shown. The list is not random: actives were taken first. Their share in the collection is about 4.7%. Rule as the data show it, unless noted: active = activation above about 30%; inactive = the rest.
SMILES,D1 antagonist,TRHR ag,TRHR PAM,D1 ag,D1 PAM
Cc1ccc(-c2c(C(=O)N/N=C/c3ccsc3)nnn2-c2nonc2N)cc1,111,0,19,148*,10
COCC(=O)Nc1ccc(N2CCCC2)c(S(=O)(=O)Nc2ccccc2OC)c1,-31*,0,-6,-1,9
Cc1[nH]nc(Nc2ccc(Br)cc2)c1[N+](=O)[O-],-36*,0,-8,10,-10
CC(=O)Nc1ccc(S(=O)(=O)N(C)Cc2ccccc2)cc1,3,0,1,10,-13
CC(C)CNS(=O)(=O)c1ccc(CCC(=O)N2CCN(c3ccc(F)cc3)CC2)cc1,-32*,0,-2,3,-8
Cc1ccc2cc(CN(CC(C)C)C(=O)C3CCCO3)c(=O)[nH]c2c1 (stereo not drawn),11,0,-2,0,-5
CCOc1cc([C@@H]2C[C@H]3CN(c4ccccc4)C(=O)[C@]34CCCN24)ccc1OC,-5,0,5,-1,3
COc1ccccc1NC(=O)C1=C(C)Nc2nc(-c3ccco3)nn2C1c1cccc(C)c1 (stereo not drawn),-2,-1,-7,0,-1
OCc1cn(-c2ccccc2)nc1-c1ccc(-c2nn(-c3ccccc3)cc2CO)cc1,3,2,-4,9,-8
CCn1c(Cl)c(C=O)s/c1=N\S(=O)(=O)c1ccccc1,-38*,2,-11,2,-12
O=C(N/N=C/c1ccco1)c1cc(-c2cccc3ccccc23)n[nH]1,14,0,36*,-2,2
O=C(CSC1=Nc2ccccc2N=C(c2ccc(F)cc2)C1)NCc1ccc(Cl)cc1,2,1,1,7,0
Cc1ccc([N+](=O)[O-])cc1S(=O)(=O)Nc1cccc(-c2ccc(N3CCOCC3)nn2)c1,-3,1,0,3,-2
COc1ccc([C@]23Cc4cc(C#N)ccc4C(O2)c2c(cc(C)n(-c4ccccc4)c2=O)O3)cc1,-6,0,7,0,-4
COc1ccc(C(C(=O)NC2CCCCC2)N(Cc2cccnc2)C(=O)c2snc(C(N)=O)c2N)cc1 (stereo not drawn),-34*,0,-6,1,-7
Cc1ccc(C)c(NC(=O)CCN2C(=O)c3ccccc3Sc3ncccc32)c1,-2,0,2,3,0
O=C(CSc1nnc(-c2ccncc2)o1)Nc1ccccc1Cl,-3,1,-1,2,6
Cc1ccccc1NC(=O)c1nnn(-c2ccc3c(c2)OCCO3)c1N,-48*,0,4,14,-6
Cc1cc(C)c(S(=O)(=O)N2CCC(N3CCN(Cc4ccc(F)cc4)C(=O)C3=O)CC2)c(C)c1,-7,-1,1,0,1
CCc1ccc(OC)c(S(=O)(=O)NCCOc2ccccc2)c1,3,-2,31*,4,-6
CC(c1ccccc1)N1C(=O)C2C3C=CC(C4CC34)C2C1=O (stereo not drawn),-10,0,-1,2,-2
CN(C)CCN(Cc1ccco1)C(=O)c1oc2ccccc2c1NC(=O)c1ccccc1,-42*,1,-4,9,-5
CCc1ccc(N2CCN(CCNC(=O)Nc3ccc(OC)cc3)CC2)cc1,3,0,5,2,16
COc1ccc(NC(=O)Cc2c(C(=O)O)n(C)c3ccccc23)cc1OC,18,0,5,2,-5
O=C(N/N=C/c1ccc([N+](=O)[O-])cc1)c1cccnc1,28,0,1,-2,-5
SMILES,D1 antagonist,TRHR ag,TRHR PAM,D1 ag,D1 PAM
O=C(c1ccco1)N1CCc2[nH]nc(-c3ccc(Cl)cc3)c2C1,-30*,-1,7,3,1
COc1ccc(-c2nn(CC(=O)NCc3ccccc3)c3c2cnc2ccc(F)cc23)cc1,-13,-1,0,3,-3
COc1ccc(S(=O)(=O)N2CCOCC2)cc1NC(=O)C1CCCN1C(=O)c1cccs1 (stereo not drawn),-62*,-1,-4,3,-6
CCOc1ccc(NC(=O)Nc2cc(-c3ccccc3)sc2C(=O)OC)cc1,6,1,-1,4,7
CCC(C)NCCCOc1ccc([N+](=O)[O-])cc1 (stereo not drawn),-7,-1,2,7,-7
Cc1c(C(=O)O)oc2c1ccc1ccccc12,-12,0,8,1,-3
O=C(Nc1ccccc1OC(F)F)c1oc2ccccc2c1COc1ccccc1,-8,3,-4,32*,-2
O=C(NCc1ccccc1CN1CCCC1)C1CCN(S(=O)(=O)c2ccc(F)c(F)c2)CC1,-17,1,-9,1,-10
Cc1cccc(OCC(=O)Nc2ccc3c4c(cccc24)CC3)c1C,-47*,0,23,3,2
CCOC(=O)C1=C(O)/C(=C/c2ccccn2)SC1=Nc1ccc(Cl)cc1,-33*,0,12,2,-7
Cc1ccc(NC(=O)Cn2c(=O)n(CCC(=O)N3CCc4ccccc4C3)c(=O)c3ccccc32)cc1,-1,-1,-12,-3,3
O=C(CSc1n[nH]c(=O)n1Cc1ccccc1)Nc1ccc(F)c(F)c1F,4,-2,22,34*,-4
O=C(CCCN1C(=O)NC2(CCCC2)C1=O)Nc1ccc(F)cc1,-38*,0,-3,0,-7
Clc1ccccc1CNc1ncnc2c1c(-c1ccccc1)cn2-c1ccccc1,7,0,16,0,-1
CCCc1nnc2n1N=C(c1ccc(OC)c(OC)c1)CS2,8,-1,34*,-1,6
COc1ccc(CNCCNC(=O)c2nonc2N)cc1OC,8,0,-3,-1,-7
Nc1nc(COc2ccc(Cl)cc2)cs1,-5,0,38*,1,3
Cc1cccc(N(C)C(=O)CN(C)S(=O)(=O)c2ccc3[nH]c4c(c3c2)CCCC4)c1,-3,0,2,-2,3
COc1ccc(CCNC(=O)c2cc(-c3ccc(C)cc3)nc3n[nH]c(-c4ccc(F)cc4)c23)cc1OC,12,1,8,6,-1
Cc1cccc(-c2nc(S(=O)(=O)c3ccccc3)c(N3CCN(c4ccccc4)CC3)o2)c1,-21,0,-6,2,-1
C/C(=C\C=C(C#N)C#N)c1cc(C#N)c(N)o1,21,11,-6,63*,-9
CCOC(=O)Cc1csc(N/N=C/c2cccc([N+](=O)[O-])c2)n1,-5,-1,13,0,-6
Cn1c(=O)c2cc(S(=O)(=O)N3CCOCC3)ccc2n(C)c1=O,-31*,-1,14,-1,5
Cc1ccc(C(=O)NCCNS(=O)(=O)c2ccccc2)cn1,16,0,39*,5,-1

# Compound activity (PubChem BioAssay)
